# According to PubChem BioAssay (NCATS):
# Where “and” joins values, the source holds several entries; their conditions need not be identical. Equal values may be shown once. Inconclusive results are not listed. A number with no mark means an inactive call. Calls of active or inactive are those of the source. Calls come from the whole dose curve; as a rule, active = well fitted curve in the direction sought with a large enough effect; inconclusive = small, poorly fitted or top-dose-only effect, or another doubt; inactive = no such curve, though single readings can be large; an effect the other way counts as inactive or inconclusive.
# What was measured:
# [1] = Viability qHTS for spleen associated tyrosine kinase inhibitor (SYKi) naive MV4-11 cells (AID 1963823); settings: MV4-11 AML viability, CellTiter-Glo luminescence, 72 h; series mostly up to 45 µM; note: nearly all actives have a fitted effect of over 40% in size
# Summary of the method: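 Viability of MV4-11 AML cells lacking prior SYK inhibitor exposure is scored by CellTiter-Glo luminescence following 72 hr compound incubation at 37 C, 5% CO2, seeded at 500 cells per well.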
# [2] = Cellular viability qHTS for adrenocortical cancer (ACC) cell line SW-13 (AID 1963989); settings: SW-13 ACC cells viability, CellTiter-Glo, 48 h; activity (max response): active compounds read low; note: nearly all actives have a fitted effect of over 65% in size;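 for activity (max response): cells grown in serum-free medium with ITS supplement; % is set by controls: 0 for no effect and ±100 for the full control effect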
# Summary of the method: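 48 h treatment, SW-13 in ITS/DMEM serum-free; doses up to 46 uM; readout CellTiter-Glo luminescence; curve fit four-parameter logistic.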
# [3] = Quantitative highthroughput screen to assess conditional lethalithy of SEM cells grown in RPMI1640 with dialyzed fetal bovine serum (RPMI+ds) (AID 1963884); settings: SEM B-ALL cells, RPMI+dialyzed FBS, CellTiter-Glo viability, 48 h; series mostly up to 45.8 µM; note: nearly all actives have a fitted effect of over 35% in size
# Summary of the method: (§1)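 Each medium arm—HPLM with 10% dialyzed FBS, or RPMI1640 with 5 mM glucose and 10% untreated or dialyzed FBS—was screened against an 11-point, 3-fold compound titration for 48 h at 37 °C, with CellTiter-Glo luminescence as endpoint.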
# [4] = Cellular viability qHTS for adrenocortical cancer (ACC) cell line NCI-H295R (AID 1963990); settings: CellTiter-Glo ATP luminescence, 48 h; series mostly up to 46.1 µM; note: nearly all actives have a fitted effect of over 60% in size
# Summary of the method: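 Compound titrations (up to 46 uM final) are applied to NCI-H295R cultures for 48 h at 37C. Viable cell number is estimated by CellTiter-Glo signal, normalised to DMSO and doxorubicin controls.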
# [5] = Quantitative highthroughput screen to assess conditional lethalithy of SEM cells grown in Human Plasma-Like Medium with dialyzed fetal bovine serum (HPLM+ds) (AID 1963882); settings: SEM B-ALL cells in HPLM+ds, CellTiter-Glo viability, 48 h; series mostly up to 45.8 µM; note: nearly all actives have a fitted effect of over 35% in size
# Summary of the method: as §1
# [6] = Quantitative highthroughput screen to assess conditional lethalithy of P12 Ichikawa cells grown in RPMI1640 with dialyzed fetal bovine serum (RPMI+ds) (AID 1963880); settings: ATP luminescence, 48 h; Potency: P12-Ichikawa viability; series mostly up to 45.8 µM; note: nearly all actives have a fitted effect of over 35% in size
# Summary of the method: as §1
# [7] = Quantitative highthroughput screen to assess conditional lethalithy of SEM cells grown in RPMI1640 with unreated serum (RPMI+s) (AID 1963883); settings: SEM B-ALL cells, CellTiter-Glo viability, 48 h; series mostly up to 45.8 µM; note: nearly all actives have a fitted effect of over 35% in size
# Summary of the method: as §1
# Potency is the fitted concentration of half-maximal effect.
smiles,measurement,setting,value
O=c1sn(-c2cccc3ccccc23)c(=O)n1Cc1ccccc1,Potency,[1],14.6 µM (active)
same,activity (max response),[2],-18.3%
NC(=O)c1ccc2[nH]ccc2c1,Potency,[1],inactive
same,Potency,[3],18.7 µM (active)
same,activity (max response),[2],-8.13%
same,Potency,[4],inactive
c1ccc(-c2oc3ncnc(NC[C@@H]4CCCO4)c3c2-c2ccccc2)cc1,Potency,[1],9.2 µM (active)
same,Potency,[5],inactive
same,activity (max response),[2],-50.5%
Cc1cc(Nc2cc(CN3CCOCC3)c3nc(C)c(Cc4ccc(Cl)cc4F)n3n2)n[nH]1,Potency,[1],146 nM (active) and 148 nM (active)
same,Potency,[6],7.43 µM (active)
same,Potency,[5],1.66 µM (active)
same,Potency,[7],2.09 µM (active)
same,Potency,[3],1.48 µM (active)
same,Potency,[2],2.51 µM (active)
COc1cc(C)c(Cc2cnc(N)nc2N)cc1OC,Potency,[1],inactive
same,activity (max response),[2],-2.95%
C=CCc1ccccc1OCC(O)CNC(C)C (stereo unspecified),Potency,[1],inactive
same,activity (max response),[2],1.07%
Cc1cccc(C)c1NC(=O)CN1CCN(CCCC(c2ccc(F)cc2)c2ccc(F)cc2)CC1,Potency,[1],10.6 µM (active)
same,activity (max response),[2],-13.9%
CCCCCCCCCCCCSCCOCCO,Potency,[1],inactive
same,activity (max response),[2],-3.34%
same,Potency,[4],inactive
Cc1ncc(CSSCc2cnc(C)c(O)c2CO)c(CO)c1O,Potency,[1],inactive
same,activity (max response),[2],9.04%
same,Potency,[4],inactive
FC(F)(F)c1ccccc1-n1ccnc1,Potency,[1],inactive
same,activity (max response),[2],17.5%
same,Potency,[4],inactive
CCCNC(=O)[C@H]1O[C@@H]1C(=O)N[C@H](C(=O)N1CCC[C@H]1C(=O)OC)C(C)CC (stereo partly specified),Potency,[1],1.66 µM (active)
same,Potency,[2],10 µM (active)
Cc1onc(-c2c(Cl)cccc2Cl)c1C(=O)N[C@@H]1C(=O)N2[C@@H]1SC(C)(C)[C@@H]2C(=O)O,Potency,[1],inactive
same,activity (max response),[2],1.28%
same,Potency,[4],inactive
COc1ccc(C(=O)N2CCN(c3ccc4c(c3)CCC(=O)N4)CC2)cc1OC,Potency,[1],inactive
same,activity (max response),[2],5.3%
same,Potency,[4],inactive
O=C(CCl)Nc1cccc(NC2=NS(=O)(=O)c3ccccc32)c1,Potency,[1],2.63 µM (active)
same,Potency,[2],8.91 µM (active)
same,Potency,[4],3.16 µM (active)
CC(N)C(=O)OC(C)(C)Cc1ccc(Cl)cc1 (stereo unspecified),Potency,[1],inactive
same,activity (max response),[2],12.9%
same,Potency,[4],inactive
C/C=C(/C)C(=O)O[C@H]1C(C)=CC23C(=O)C(C=C(CO)[C@@H](O)[C@]12O)[C@H]1[C@@H](C[C@H]3C)C1(C)C (stereo partly specified),Potency,[1],0.0166 µM (active)
same,activity (max response),[2],-8.96%
same,Potency,[4],inactive
O=C(NNc1ccccc1)c1ccncc1,Potency,[1],inactive
same,activity (max response),[2],1.69%
Oc1cccc2[nH]ccc12,Potency,[1],5.31 µM (active)
same,activity (max response),[2],11.5%
same,Potency,[4],inactive
C=C1[C@H](OC(=O)/C=C(\C)CC)C[C@@H](C(C)C)[C@@H]2[C@H]([C@@H](C)OC(C)=O)C(=O)C[C@@H]12,Potency,[1],14.8 µM (active)
same,activity (max response),[2],6.72%
same,Potency,[4],inactive
C=C[C@H]1CN2CC[C@H]1C[C@@H]2[C@@H](O)c1ccnc2ccc(OC)cc12,Potency,[1],inactive
same,activity (max response),[2],6.85%
same,Potency,[4],inactive
O=C(Cn1ccnc1[N+](=O)[O-])NCc1ccccc1,Potency,[1],inactive
same,activity (max response),[2],-1.05%
CCN1CCC[C@H]1CNC(=O)c1c(OC)ccc(Br)c1OC,Potency,[1],6.68 µM (active)
same,activity (max response),[2],-0.795%
same,Potency,[4],inactive
CN(C)CCNC(=O)NC[C@H]1CC[C@@H]2[C@H](O1)c1cc(C(F)(F)F)ccc1N[C@H]2c1ccccc1,Potency,[1],0.148 µM (active)
same,Potency,[2],0.251 µM (active)
same,Potency,[4],0.891 µM (active)
